IDH1 R132H inh: blocks human mutant IDH1 R132H enzyme | actives 0.093% (n = 390,000) | IDH1-R132H enzyme, NADPH consumption, diaphorase/resazurin fluorescence | Potency, µM (highest dose often 76.6 µM), most hits filed as inhibitors; also: nearly all actives have a fitted effect of over 65% in size
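IDH1-R132H (0.5 ug/mL) preincubated 30 min with compound, then NADPH (0.016 mM) and alpha-KG (2 mM) added; 80 min at RT, pH 7.5. Remaining NADPH coupled via diaphorase/resazurin to fluorescence (540/590 nm); concentration-response curves normalized to no-enzyme control.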
TrxR1 inh: rat TrxR1 inhibition. Potency, µM (series often up to 114 µM), most hits filed as inhibitors. recombinant rTrxR1, NADPH fluorescence consumption, selenite substrate. actives 1% (n = 390,000). O89049; also: nearly all actives have a fitted effect of over 65% in size
Target sequence (O89049 whole entry, looked up): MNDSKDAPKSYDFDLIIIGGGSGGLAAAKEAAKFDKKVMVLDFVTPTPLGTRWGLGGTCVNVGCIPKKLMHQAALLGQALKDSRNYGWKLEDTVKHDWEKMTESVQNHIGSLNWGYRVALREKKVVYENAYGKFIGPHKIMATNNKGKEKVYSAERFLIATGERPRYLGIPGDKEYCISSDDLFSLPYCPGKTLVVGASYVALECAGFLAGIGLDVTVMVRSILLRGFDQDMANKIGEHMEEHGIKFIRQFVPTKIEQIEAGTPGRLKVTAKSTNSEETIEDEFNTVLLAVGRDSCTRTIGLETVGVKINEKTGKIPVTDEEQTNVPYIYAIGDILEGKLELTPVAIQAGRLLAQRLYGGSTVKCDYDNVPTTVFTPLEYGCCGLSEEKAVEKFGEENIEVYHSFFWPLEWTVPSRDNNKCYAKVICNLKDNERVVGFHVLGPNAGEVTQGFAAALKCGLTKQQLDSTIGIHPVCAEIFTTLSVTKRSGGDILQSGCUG
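Rat TrxR1 (90 nM in the dispensed reagent) was pre-reduced with 400 uM NADPH for 5 min at room temperature, then incubated with compound for 15 min. After 400 uM selenite was added, NADPH fluorescence (Ex 340/Em 450 nm) was followed for 8 min.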
PKM2 act: PKM2 (human) enzyme activation. P14618. purified PKM2, Kinase-Glo ATP luminescence, activation; response scale: 0% is enzyme alone, no compound. Potency, µM (series often up to 57.5 µM), usual class: activators. actives 0.34% (n = 260,000). AID 1631; also: nearly all actives have a fitted effect of over 55% in size
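Purified hPK-M2 (>95%) run at intermediate activity with 0.1 mM ADP and 0.5 mM PEP in 50 mM imidazole pH 7.2, KCl, MgCl2; 1 h room temperature. ATP formed read by Kinase-Glo luminescence; normalized to uninhibited and no-enzyme controls.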
TrxR1 substrate: substrates of rat thioredoxin reductase 1; actives 0.01% (n = 390,000); Potency, µM (series often up to 114 µM); O89049; purified TrxR1 substrate turnover, NADPH consumption readout; also: nearly all actives have a fitted effect of over 50% in size
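Rat TrxR1, dispensed at 90 nM, was prereduced with 400 uM NADPH (final) for 5 min at ~22 deg C, then incubated with compound 15 min before 400 uM selenite. A first-read NADPH fluorescence drop versus no-compound background flagged substrates.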
LDHA block: blocks human lactate dehydrogenase A; purified LDHA, NADH/diaphorase-resazurin fluorescence; active compounds read low; activity change, % (values are at about 110 or 230 µM); actives 0.15% (n = 480,000); in the data active = activity change below about -30%; inconclusive = mostly about -25% to -30%
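LDH5 2 nM; NADH 0.06 mM, pyruvate 0.2 mM; 200 mM Tris pH 7.4, EDTA, Tween-20; 5 min RT. Detection: diaphorase 0.133 mg/mL + resazurin 37 µM, fluorescence ex540/em590 at 0 and 20 min; normalized to enzyme-free and DMSO wells.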
GLS inhibitor: blocks human kidney-isoform glutaminase activity. O94925. GLS enzymatic activity, qHTS titration. Potency, µM (top dose mostly 45.5 µM), actives largely listed as inhibitors. actives 0.21% (n = 410,000)
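Enzyme dispensed in phosphate buffer (45 mM, pH 8.2, 0.02% Tween-20), compounds pinned in, then 1 mM L-glutamine solution and the glutamate oxidase–HRP–Amplex Red mix added; fluorescence read immediately and again after 30 min at room temperature.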
A number is an active result; n = inactive; u = inconclusive; x = no result shown; ! = a repeat was not active; [ ] = remark or other dose. Rows were chosen to be rich in hits. Some 1.4% of all compounds tested hit in one or more screens of this group. Unless noted, calls follow the shape of the dose curve; as a rule, active = well fitted curve in the direction sought with a large enough effect; inconclusive = small, poorly fitted or top-dose-only effect, or another doubt; inactive = no such curve, though single readings can be large; an effect the other way counts as inactive or inconclusive.

SMILES	IDH1 R132H inh	TrxR1 inh	PKM2 act	TrxR1 substrate	LDHA block	GLS inhibitor
Cc1ccccc1C(C)NC(=O)CCC(=O)c1ccc2c(c1)CCC2 (stereo not given)	x	x	x	x	n	x
O=C(Nc1ccc(Cl)cc1)c1cc2cc(Cl)ccc2[nH]1	x	x	x	x	n	x
O=C1CCCc2oc3ccc(NS(=O)(=O)c4cccc5cccnc45)cc3c21	n	n	n	n	n	u
Cc1ccc(C(=O)/C=C/c2cccc3ccccc23)o1	x	x	x	x	n	x
Cc1c2c(cc3c4c(c(=O)oc13)CCCC4)C(O)CC(C)(C)O2 (stereo not given)	x	x	x	x	n	x
O=C(O)c1cc(-c2ccc(/C=C3\NC(=O)N(c4ccc(Cl)cc4)C3=O)o2)ccc1Cl	n	u	n	n	n	20µM
CCC(C)NC(=O)CSC1=Nc2ccccc2C2=NC(c3ccccc3)C(=O)N12 (stereo not given)	n	n	n	n	n	12.6µM
Cc1ccc(C(=O)Oc2oc(-c3ccco3)nc2C=Nc2ccc(Cl)cc2)cc1	n	1.78µM	n	n	n	n
COCCNc1nc2c(c(=O)n(Cc3ccccc3F)c(=O)n2C)n1C	n	n[2.29 µM]	n	n	n	15.8µM
CC(C)CN(CCCNC(=O)CN1C(=O)COc2ccc(S(=O)(=O)N3CCCCCC3)cc21)CC(C)C	n	56.2µM!	x	n	n	n
CCCCNC(=O)CN1CCN(c2ccc(NS(=O)(=O)c3cccs3)cc2C(=O)O)CC1	x	x	x	x	n	x
CCCN(CCC)S(=O)(=O)N1CCCC(c2nncn2C)C1 (stereo not given)	x	x	x	x	n	x
CCCCNC(=S)NC1CCC(NC(=S)NCCCC)CC1 (stereo not given)	x	x	x	x	n	x
COC(=O)c1ccc2c(=O)[nH]c(CSc3nnc(-c4cccc(C)c4)n3Cc3ccco3)nc2c1	x	x	x	x	n	x
CCC(CO)NS(=O)(=O)c1cc(Cl)ccc1Cl (stereo not given)	x	x	x	x	n	x
Cc1ccc(C(=O)N/C(=C\c2ccc(-c3ccccc3[N+](=O)[O-])o2)C(=O)NCCN(C)C)cc1	n	14µM	n[11.5 µM]	n	n	n
COc1ccnc2c1c(=O)n(Cc1ccccc1Cl)c(=O)n2C	n	n	n	n	n	13µM
CCCCS(=O)(=O)c1oc(-c2ccc(F)cc2)nc1S(=O)(=O)c1ccc(C)cc1	n	1.4µM	x	n	n	n
Fc1ccc(-c2nc(CN3CCCC3c3cccs3)co2)cc1 (stereo not given)	x	x	x	x	n	x
CCOC(=O)C(C#N)=C1SC(C(=O)OCC)C(C(=O)OCC)S1 (stereo not given)	x	x	x	x	n	x
CC1CCCC(C)N1C(=O)COC(=O)/C=C/c1ccc(Br)o1 (stereo not given)	n	35.5µM	x	n	n	n
COc1ccc(Cl)cc1NS(=O)(=O)c1cccc(C(=O)N2CCc3sccc3C2)c1	x	x	x	x	n	x
CC(=O)/C(=C/c1ccccc1)C(=O)Nc1ccccc1C	n	25µM	n	n	n	n
CCc1ccc(NC(=O)CSc2ncnc3ccccc23)cc1	x	x	x	x	n	x
CN(C(=O)CCC1CCCCC1)C1(c2ccccc2Cl)CCCCC1=O (stereo not given)	x	x	x	x	n	x
SMILES	IDH1 R132H inh	TrxR1 inh	PKM2 act	TrxR1 substrate	LDHA block	GLS inhibitor
CC(C)N(CC(N)=O)Cc1cccc2cccnc12	x	x	x	x	n	x
COc1ccc(-c2nc3c(C#N)c[nH]n3c2NC2CCCCC2)cc1	n	n	x	n	n	13µM
CC(=O)Nc1ccc(SC(C)C(=O)c2ccc3c(c2)NC(=O)CO3)cc1 (stereo not given)	x	x	x	x	n	x
O=C(c1ccccc1)c1ccc2nc(-c3ccco3)c(-c3ccco3)nc2c1	n	2.8µM	n	n	n	u
C=CCOc1ccc(/C=C2\N=C(C)OC2=O)cc1OC	n	n	n	n	n	n
Cc1[nH]c2ccccc2c1C(=O)C(=O)N(C)C1CCS(=O)(=O)C1 (stereo not given)	x	x	x	x	n	x
Cc1ccc(C)c(S(=O)(=O)N2CCN(C(=O)CCc3ncc(-c4ccc(F)cc4)o3)CC2)c1	x	x	x	x	n	x
O=C(CCl)N(c1ccccc1)c1ccccc1	n	u	n	n	n	n
CN1/C(=C\C=C2/C(=O)Oc3ccccc3C2=O)C(C)(C)c2ccccc21	37µM	n	n	n	-50	n
Cc1c(Cl)cccc1NC(CC(=O)c1ccccc1)C(=O)O (stereo not given)	n	3.5µM	u	n	n	n
